Hits are enriched below; roughly 19% of the tested compounds scored in any of these assays.
CHX counter: counter-screen for Shiga toxin inhibitors: cycloheximide protein synthesis inhibition; 300,000 compounds, 12% hits; cell reporter, cycloheximide protein synthesis inhibition counterscreen; max response, %; AID 2314; in the data active means max response mostly above about 13%, no sharp cut-off; inactive means mostly below about 14%; further: read at 38.3 µM for the half of the compounds with a filed dose
SARS PLP yeast: blocks SARS-CoV papain-like protease in a yeast assay; S. cerevisiae expressing SARS-CoV PLpro, growth rescue; Potency, µM (highest dose often 32.9 µM), usual class: activators; 330,000 compounds, 0.19% hits; AID 485353; calls by dose curve; further: nearly all actives have a fitted effect of over 55% in size
Shiga inhibitor: Shiga toxin inhibition; Vero cells, Shiga toxin protein synthesis inhibition reporter; inhibition, % at 38.7 µM; 290,000 compounds, 9.2% hits; AID 2315; in the data active means inhibition mostly above about 28%, no sharp cut-off; inactive means mostly below about 43%
Pf growth 96h: P. falciparum growth inhibition at 96 hours; P. falciparum luciferase reporter growth, 96 h; Potency, µM (titrated, usually from 28.7 µM), most hits filed as inhibitors; 320,000 compounds, 6.9% hits; AID 504834
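96 h incubation, 37 C, 5% CO2, of luciferase-reporter P. falciparum-infected RBCs (2% hematocrit, 0.05% parasitemia final) with test compounds; endpoint luminescence.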
Pf growth 48h: inhibits P. falciparum growth in the first generation, 48 h | Potency, µM (titrated, usually from 28.7 µM), actives largely listed as inhibitors | 310,000 compounds, 5.9% hits | AID 504832 | P. falciparum luciferase growth in erythrocytes, 48 h
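A one-generation exposure of luciferase-tagged malaria parasites in RPMI 1640/Albumax erythrocyte culture, 37 C and 5% CO2. Inhibition is inferred from decreased luminescence after adding detection reagent.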
AMA1-RON2 inh: AMA1-RON2 (P. falciparum) interaction inhibition. AlphaScreen AMA1-biotinylated RON2 peptide binding. Potency, µM (series often up to 58.2 µM), hits mostly inhibitors. 360,000 compounds, 0.2% hits. AID 720542; further: nearly all actives have a fitted effect of over 45% in size
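AMA1 (3D7) with his tag at 25 nM final met compounds first, then biotinylated RON2 peptide at 25 nM; detection used donor plus acceptor beads, 10 µg/mL apiece, read by AlphaScreen after 30 min at room temperature.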
Numbers stand for hits; - = inactive; ? = inconclusive; . = not tested or not shown; + = active, no number; [ ] = another dose, or the depositor's remark. Unless noted, the call rests on the fitted dose curve; in most records, active means well fitted curve in the direction sought with a large enough effect; inconclusive means small, poorly fitted or top-dose-only effect, or another doubt; inactive means no such curve, though single readings can be large; an effect the other way counts as inactive or inconclusive.

SMILES	CHX counter	SARS PLP yeast	Shiga inhibitor	Pf growth 96h	Pf growth 48h	AMA1-RON2 inh
N#C/C(=C\c1ccc(OC(=O)c2ccc(Br)s2)cc1)c1nc2ccccc2[nH]1	22.0	-	38.5	?	-	-
CC(=O)O[C@]1(C(C)=O)CC[C@H]2[C@@H]3C=CC4=CC(=O)C=C[C@]4(C)[C@H]3CC[C@@]21C	-	-	-	4.7µM	12µM	-
O=P(c1ccccc1)(c1ccccc1)c1nc(-c2ccc(Cl)cc2)oc1N1CCOCC1	-	-	-	-	10µM	-
COc1ccc(/C(N)=N/OC(=O)CN(C)S(=O)(=O)c2ccccc2)cc1	-	-	-	-	-	-
O=C(NCc1ccc2c(c1)OCO2)Nc1ccc(Cl)cc1	25	-	-	?	-	-
Cc1ccc2cc(C(c3nnnn3C3CCCC3)N(Cc3ccccc3)Cc3ccco3)c(=O)[nH]c2c1 (stereo not drawn)	-	-	-	?	.	-
Cc1c(N2CCCC2)cc2c(c1NC(=O)c1ccccc1Cl)C(C)(C)CC2(C)C	-	-	-	?	?	-
Cc1ccc([N+](=O)[O-])cc1N=C(c1cccc([N+](=O)[O-])c1)N1CCOCC1	-	-	-	?	?	-
Cc1ccccc1/C=C1\CCCc2ccccc2C1=O	45	-	80	-	-	-
COC(=O)c1ccc(CSc2nc3ccccc3c(=O)n2-c2ccc(OC)c(OC)c2)o1	-	-	-	.	8.3µM	-
Nc1cc(=O)[nH]c(SCC(=O)Nc2ncc(C(F)(F)F)cc2Cl)n1	-	-	-	-	-	-
CC(=O)N(C)c1ccc(NC(=O)/C=C/c2ccccc2Cl)cc1	80.4	-	41.1	?	?	-
CCOC(=O)[C@@H]1[C@H]2COc3ccccc3[C@H]2N2C(=O)N(c3ccc(Br)cc3)C(=O)[C@]12C	.	-	.	.	.	-
COc1ccc(/C=N/NC(=O)C(N)=O)c(OC)c1OC	-	-	-	-	-	-
COc1cc2cc(C(c3nnnn3C3CCCCC3)N(C)C3CCCCC3)c(=O)[nH]c2cc1OC (stereo not drawn)	-	-	-	-	5.9µM	-
COCCN1Cc2cccc(C(=O)Nc3ccc(S(=O)(=O)N4CCOCC4)cc3)c2C1=O	-	-	-	-	-	-
CC(=O)N/N=C(\C)c1ccc2c(c1)OCCO2	-	-	-	-	-	-
CC(NCc1cccc(S(=O)(=O)N(C)C)c1)c1ccc(F)cc1 (stereo not drawn)	-	-	-	-	-	-
O=C(Cn1c(=O)oc2cc(S(=O)(=O)N3CCCC3)ccc21)Nc1cccc(C(F)(F)F)c1	-	-	-	12µM	-	-
Cc1ccnc(NC(=O)CCC(=O)N(CC(=O)NC2CCCCC2)C2CCCC2)c1	-	-	-	-	-	-
CCOc1ccccc1N1CCN(S(=O)(=O)c2ccc(Cl)s2)CC1	17	-	35	.	-	-
CCN(CC)CCC12CC(C)OC1=Nc1ccccc1NC2=O (stereo not drawn)	.	.	.	.	.	-
CCOn1c(-n2nc(C)cc2C)nc2ccccc2c1=O	-	-	-	.	-	-
Cc1ccsc1C(=O)N1CCC1(C)C(=O)NCCC#N (stereo not drawn)	.	.	.	.	.	-
COc1ccc(-n2c(SC3CCOC3=O)nc3ccccc3c2=O)cc1OC (stereo not drawn)	38	-	-	-	-	-
SMILES	CHX counter	SARS PLP yeast	Shiga inhibitor	Pf growth 96h	Pf growth 48h	AMA1-RON2 inh
O=C(N/N=C/C=C\c1ccccc1[N+](=O)[O-])c1ccncc1	-	-	-	-	-	-
Cc1ccc(O)c(C(=O)CC(=O)c2ccc(Cl)cc2)c1	38	-	96	?	?	-
O=C(Oc1c(Cl)cc(Cl)c2ccccc12)N1CCCCC1	-	-	-	11.7µM	.	-
c1ccc(-c2nnc(-c3ccccn3)nn2)nc1	.	.	.	.	.	-
CCN(CC)c1ccc(Nc2nc(N3CCOCC3)c3ccccc3n2)cc1	-	-	-	.	-	23.8µM
O=C(Nc1ccc(F)c([N+](=O)[O-])c1)c1ccc2c(c1)OCCO2	33	-	55	-	-	-
Cc1c(-c2ccccc2)nnn1-c1ccc(F)cc1F	45.0	-	73.4	-	.	-
CCc1nnc(NC(=O)C2CCCN(c3nc(C)cc(C)n3)C2)s1 (stereo not drawn)	-	-	-	4.7µM	-	-
O=C(CCC(=O)c1ccc(F)cc1)OCc1nnc(-c2ccc([N+](=O)[O-])cc2)o1	.	-	.	-	-	-[11.6 µM]
CCOC(=O)C1CCCN(C(=O)c2cccc(N3C(=O)c4ccccc4C3=O)c2)C1 (stereo not drawn)	.	-	.	-	?	-
COc1cc([N+](=O)[O-])ccc1NC(=O)C1C2C=CC(C2)C1C(=O)O (stereo not drawn)	-	-	.	12µM	?	-
COc1ccc(OC)c(NC(=O)CSc2nc3nc(C)cc(C)n3n2)c1	.	-	.	?	?	-
COc1ccc(OC)c(CCNC(=O)CN2C(=O)CCSc3ccccc32)c1	-	-	-	-	-	-
COCCN(C(=O)c1ccc2c(c1)S(=O)(=O)N=C1CCCCCN12)c1c(N)n(CC(C)C)c(=O)[nH]c1=O	.	.	.	.	.	-
CC(=O)NC(c1ccc2ccccc2c1)c1ccc2cccnc2c1O (stereo not drawn)	-	-	-	-	?	-
C/C(=N\NC(=S)Nc1ccc(F)cc1)c1ccc2c(c1)OCCO2	28.0	-	65.6	?	?	-
N#C/C(=C/c1ccc(OC(=O)c2ccc(Br)s2)cc1)c1nc2ccccc2[nH]1	.	.	.	.	.	-
O=C(/C=C/c1ccccc1)NC(=S)NNC(=O)Cc1cccs1	-	-	-	-	-	?
COc1ccc(CNC(=O)CCS(=O)(=O)c2ccc(Br)cc2)cc1	-	-	-	4.7µM	-	-
COC(=O)c1cccc(NC(=O)c2ccco2)c1	-	-	-	?	-	-
C[C@H](CO)N1C[C@H](C)[C@@H](CN(C)C(=O)NC2CCCCC2)Oc2c(NS(=O)(=O)c3cn(C)cn3)cccc2C1=O	.	-	.	.	.	-
NC(=O)C1CC(=O)N(c2ccc(OCC(=O)Nc3ccc(F)cc3)cc2)C1 (stereo not drawn)	.	-	.	-	-	-
O=C1C(=NO)CCCc2ccccc21	.	.	.	.	.	-
COc1cc(OC)cc(C(=O)N[C@H](C(=O)NC2CCCc3ccccc32)C(C)C)c1 (stereo partly drawn)	.	-	.	.	.	-
Cc1ccc(C)c(NC(=S)NCCc2ccc(F)cc2)c1	-	-	-	?	13.1µM	-

From PubChem BioAssay
